NPC1 prom act = activates the NPC1 promoter. Huh7 NPC1 promoter luciferase reporter, 24 h. AID 485313. 2.4% of 320,000 active. Potency, µM (highest dose often 9.22 µM), for inactives: at the highest dose activation, actives largely listed as activators; further: % of control where 0% means no effect; nearly all actives have a fitted effect of over 60% in size
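Huh7 cells stably carrying NPC1 promoter–luciferase, plated in Opti-MEM with 10% FBS for 2 h, were exposed to compound in DMSO for 24 h at 37 °C; luciferase reagent was added for 10 min and luminescence read.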
FLuc modulator = counter-screen for miR-21 project: firefly luciferase inhibitors or activators. P08659. purified FLuc, Km substrates, luminescence inhibition. Potency, µM (series often up to 57.5 µM), inactives show at the highest dose activity change, negative = inhibition, most hits filed as inhibitors. 6.9% of 360,000 active. AID 588342;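 further: plate controls were vehicle for no effect and reference inhibitor for full effect; nearly all actives have a fitted effect of over 55% in size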
Target sequence (P08659 whole entry, looked up): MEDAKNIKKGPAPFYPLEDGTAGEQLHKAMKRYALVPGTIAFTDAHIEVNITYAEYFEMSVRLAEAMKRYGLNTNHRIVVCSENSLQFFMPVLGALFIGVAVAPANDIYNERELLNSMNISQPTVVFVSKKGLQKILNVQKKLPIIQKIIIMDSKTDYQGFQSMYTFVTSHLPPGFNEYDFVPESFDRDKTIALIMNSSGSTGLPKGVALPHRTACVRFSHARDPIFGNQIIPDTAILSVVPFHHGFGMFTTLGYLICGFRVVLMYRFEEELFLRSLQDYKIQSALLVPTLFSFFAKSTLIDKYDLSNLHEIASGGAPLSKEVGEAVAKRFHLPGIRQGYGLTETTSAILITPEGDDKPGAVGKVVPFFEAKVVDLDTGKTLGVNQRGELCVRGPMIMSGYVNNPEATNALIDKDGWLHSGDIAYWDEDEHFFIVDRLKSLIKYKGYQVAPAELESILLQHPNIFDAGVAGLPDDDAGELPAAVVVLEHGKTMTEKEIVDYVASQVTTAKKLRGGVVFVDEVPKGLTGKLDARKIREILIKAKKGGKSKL
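Purified P. pyralis luciferase, 10 nM final, with Km-level 10 uM D-luciferin and 10 uM ATP in 50 mM Tris acetate pH 7.5, 10 mM Mg acetate, 0.01% Tween-20, 0.05% BSA; 6-point qHTS titration about 60 µM downward; luminescence read.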
Rab9 promoter act = Rab9 promoter activation; Potency, µM (series often up to 9.22 µM), for inactives: top-dose activation, negative = inhibition, hits mostly activators; Huh7 Rab9 promoter-luciferase reporter, luminescence, 24 h; 2.8% of 320,000 active; further: % of control where 0% means no effect; nearly all actives have a fitted effect of over 60% in size
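Steps: seed 1500 Huh7 Rab9-luc cells per well, rest 2 h at 37 °C; add compound in DMSO; incubate 24 h; add luciferase reagent, 10 min ambient; read luminescence.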
ELG1 repair inh = inhibitors of ELG1-dependent DNA repair in HEK293T cells; HEK293T ELG1-luciferase reporter, luminescence, 16 h; DNA damage induced by 5-fluorouridine; Potency, µM (doses to about 46.1 µM), for the others: top-dose activity change, negative = inhibition, hits mostly inhibitors; 2.3% of 330,000 active; further: on the % scale 0 is the no-effect control and ±100 the full control effect; nearly all actives have a fitted effect of over 55% in size
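Step one: seed 2,000 cells per well. Step two: pin-transfer compound or DMSO alongside 5-fluorouridine. Step three: incubate 16 hr, 37 °C, 5% CO2. Step four: add ONE-Glo, wait 30 min, read luminescence.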
ELG1 genotoxic = inducers of genotoxicity in HEK293T ELG1-luciferase cells. HEK293T ELG1-luciferase reporter, luminescence, 16 h. Potency, µM (top dose mostly 46 µM), for inactives: top-dose activity change, positive = activation, most hits filed as activators. 1.3% of 330,000 active; further: % of control where 0% means no effect; nearly all actives have a fitted effect of over 60% in size
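After overnight (16 hr) compound treatment at 37 °C, ELG1-luciferase HEK293T cells were lysed with ONE-Glo; luminescence quantified 30 min later at room temperature.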
SMN2 splice up = increases expression of the SMN2 splice variant. Potency, µM (series often up to 46.1 µM), inactives show at the highest dose activity change, positive = activation, actives largely listed as activators. HEK293 SMN2-luciferase splicing reporter, luminescence, 30-36 h. 2.8% of 210,000 active; further: % of control where 0% means no effect; nearly all actives have a fitted effect of over 55% in size
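qHTS luciferase splicing reporter: luminescence rises when SMN2 exon 7 is included in transfected HEK293 cells. Compound exposure lasted 30-36 h at 37C, with 4.5 mM final sodium butyrate as control, followed by a ONE-Glo read.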
The depositor's hits bear a star; ? = inconclusive; . = no result shown. The list is not random: actives were taken first. Their share in the collection is about 9.2%. The call rests on the fitted dose curve; in most records, active means well fitted curve in the direction sought with a large enough effect; inconclusive means small, poorly fitted or top-dose-only effect, or another doubt; inactive means no such curve, though single readings can be large; an effect the other way counts as inactive or inconclusive. Potency means the concentration at half of the fitted maximal effect.

SMILES | NPC1 prom act | FLuc modulator | Rab9 promoter act | ELG1 repair inh | ELG1 genotoxic | SMN2 splice up
O=C(Nc1ccc2c(c1)nc1n2CCOC1)c1ccccc1 | 2.24µM* | 15.1µM* | 3.16µM* | ? | ? | 23.0%
CC1CCCN(S(=O)(=O)c2cc(C(=O)NCc3ccccc3Cl)n(C)c2)C1 (stereo not given) | . | 1.2% | . | . | . | .
Cc1ccc2[nH]c3c(c2c1)CCC3=O | 2.0% | -2.3% | -0.1% | ? | ? | 15.7%
COCCCNC(=O)c1cnc2c(-c3ccc(F)cc3)c(C)nn2c1C | . | -1.6% | . | . | . | .
Cc1ccc(-c2cc(C(=O)O)c3sc(N4CCCCC4)nc3n2)cc1 | -2.3% | 23.9µM* | 0.7% | ? | 9.0% | -9.2%
COC(=O)c1nn(-c2ccc3c(c2)OCO3)cc1O | ? | 10.7µM* | 19.9% | ? | ? | ?
CC(C)COc1ccc(C(=O)NNC(=O)c2ccc(=O)[nH]c2)cc1 | -1.9% | -4.4% | -3.7% | 24.7% | 4.0% | .
Cc1ccc2c(c1)nnn2C1CCN(S(=O)(=O)c2ccc(C(=O)N(C)C)cc2)CC1 | 0.5% | 2.2% | -1.0% | 18.4µM* | -4.6% | -70.9%
CN1c2ccccc2C(O)=C(C(=S)Nc2ccc(Cl)cc2)S1(=O)=O | -2.3% | 19µM* | -6.0% | -7.5% | -9.2% | -18.4%
COc1ccc(/C=N\NC(=O)c2sccc2C)cc1Cn1nc(C)cc1C | -5.1% | 2.7% | -0.7% | ? | 9.2µM* | .
O=C(NNC(=S)Nc1ccccc1)c1ccc2ncccc2c1 | 7.0% | ? | ? | 27.7% | 5.3% | 14.1%
Cc1nc(NC(=O)CC(C)C)sc1-c1csc(Nc2ccc(Cl)cc2Cl)n1 | -3.4% | ? | -1.1% | 14.6µM* | -5.6% | -14.0%
O=C(Nc1ccccc1N1CCOCC1)c1cccc(Oc2ccccc2)c1 | -35.1% | 21.3µM* | 5.7% | -9.9% | -10.9% | .
Nc1c(C(=O)Nc2cccc(C(=O)O)c2)sc2nc3c(cc12)CCCC3 | ? | 0.0675µM* | 1.26µM* | ? | ? | .
Cc1cccn2cc(CNc3ccccc3)nc12 | ? | ? | ? | ? | 20.6µM* | 22.4µM*
O=C(CCCCn1c(=O)c2ccccc2n(Cc2ccccc2)c1=O)NC1CCN(Cc2ccccc2)CC1 | -1.6% | 2.5% | -3.5% | -4.0% | -6.5% | -27.5%
CCn1c(COc2ccccc2)nc2ccccc21 | 1.6% | ? | 1.7% | ? | 21.0% | 2.7%
CCOC(=O)C1=C(O)/C(=C\c2cc(C)n(-c3ccccc3F)c2C)N=C1C | 15.7% | 0.601µM* | 10.7% | -16.1% | -6.3% | -35.2%
CCOC(=O)c1ccc(Nc2nc(=O)c3cccnc3s2)cc1 | 3.55µM* | ? | 4.47µM* | ? | 4.5% | 10µM*
O=[N+]([O-])c1ccc(CSc2ccc(-c3ccccn3)nn2)cc1 | 1.5% | -1.7% | 11.1% | 1.3% | 2.8% | -7.0%
COc1ccc(OCC(=O)Nc2ccc(N3CCN(C(=O)c4ccccc4)CC3)c(Cl)c2)cc1 | -17.2% | -0.6% | -17.9% | 11.6µM* | -20.3% | .
O=C(O)c1ccc(N/N=C/C2=Cc3ccccc3OC2)cc1 | 0.631µM* | 0.953µM* | 1µM* | ? | ? | .
Cc1cccc(C(=O)N2CCCCC2CCN2CCCCC2)c1 (stereo not given) | . | 0.7% | . | . | . | -7.0%
COc1cc(C2N(C)C(=O)c3ccccc3N2C)ccc1O (stereo not given) | -4.5% | 3.2% | -0.1% | 3.2% | -1.5% | .
Cc1ccc(N2C(=O)Nc3ccccc3C2(O)C(=O)N2CCN(c3ccccn3)CC2)cc1C (stereo not given) | -3.3% | ? | -1.9% | ? | 1.6% | 15.7%
Cc1ccc(S(=O)(=O)CCC(=O)Nc2ccc(S(=O)(=O)N(C)C)cc2)cc1 | -7.8% | 4.1% | 2.1% | ? | -2.5% | 4.5%
COc1ccc(C(=O)Nn2c(C)nc3ccccc3c2=O)c(OC)c1 | 1.4% | 7.0% | 15.1% | -4.9% | 0.1% | .
CCOc1ccccc1OCC(=O)Nc1nc2ccccc2[nH]1 | -1.4% | 15.1µM* | 11.8% | -5.1% | -3.0% | 10.9%
